In the library only some 16% were active in any assay of this set; here they are far more common.
uPA generation: qHTS for Inhibitors of Cell Surface uPA Generation; hit rate 0.31% among 330,000; AID 540303, 2011; cell surface uPA generation assay, qHTS; Potency, µM (titrated, usually from 38.3 µM), for inactives: at the top dose activity change, negative = inhibition, hits mostly inhibitors; active = well fitted inhibition curve with a large enough effect; inconclusive = small, poorly fitted or top-dose-only effect; inactive = no such curve, though single readings can be large or run the other way; tested in mouse RAW 264.7 cells; note: potency is the fitted concentration of half-maximal effect; % is set by controls: 0 for no effect and ±100 for the full control effect; nearly all actives have a fitted effect of over 55% in size
TDP1 cell noCPT: qHTS for Inhibitors of human tyrosyl-DNA phosphodiesterase 1 (TDP1): qHTS in cells in absence of CPT; hit rate 15% among 420,000; Potency, µM (titrated, usually from 46.2 µM), without a hit: at the top dose activity change, negative = growth inhibition, usual class: inhibitors; AID 686978, 2013; DT40 Tdp1-/- hTDP1 cells, no CPT, ATP luminescence, 48 h; note: potency is the fitted concentration of half-maximal effect; % is set by controls: 0 for no effect and ±100 for the full control effect; nearly all actives have a fitted effect of over 55% in size
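A cellular qHTS used chicken DT40 cells lacking endogenous Tdp1 but carrying stably transfected human TDP1. Compounds were applied without camptothecin, and cell growth kinetics were judged by ATP-dependent luminescence after ≥48 hr.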
TDP1 cell CPT: qHTS for Inhibitors of human tyrosyl-DNA phosphodiesterase 1 (TDP1): qHTS in cells in presence of CPT; chicken DT40 Tdp1-/-;hTDP1 cells + 20 nM CPT, ATP luminescence, 48 h; hit rate 12% among 420,000; AID 686979, 2013; Potency, µM (doses to about 46.2 µM), for inactives: at the highest dose activity change, negative = growth inhibition, hits mostly inhibitors; note: potency is the fitted concentration of half-maximal effect; % is set by controls: 0 for no effect and ±100 for the full control effect; nearly all actives have a fitted effect of over 55% in size
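Chicken DT40 Tdp1-/- cells complemented with human TDP1, 400 cells/well, exposed to compounds plus 20 nM camptothecin for at least 48 h at 37 C; viability read as ATP content by CellTiter-Glo luminescence.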
TDP1 inh: qHTS Assay for Inhibitors of Tyrosyl-DNA Phosphodiesterase (TDP1) | Tyrosyl-DNA phosphodiesterase 1 (Homo sapiens), Q9NUW8 | recombinant TDP1, AlphaScreen DNA substrate cleavage | Potency, µM (titrated, usually from 130 µM), without a hit: top-dose activity change, negative = inhibition, hits mostly inhibitors | hit rate 0.28% among 350,000 | AID 485290, 2010; note: potency is the fitted concentration of half-maximal effect; % is set by controls: 0 for no effect and ±100 for the full control effect; nearly all actives have a fitted effect of over 40% in size
Target sequence (Q9NUW8 whole entry, looked up): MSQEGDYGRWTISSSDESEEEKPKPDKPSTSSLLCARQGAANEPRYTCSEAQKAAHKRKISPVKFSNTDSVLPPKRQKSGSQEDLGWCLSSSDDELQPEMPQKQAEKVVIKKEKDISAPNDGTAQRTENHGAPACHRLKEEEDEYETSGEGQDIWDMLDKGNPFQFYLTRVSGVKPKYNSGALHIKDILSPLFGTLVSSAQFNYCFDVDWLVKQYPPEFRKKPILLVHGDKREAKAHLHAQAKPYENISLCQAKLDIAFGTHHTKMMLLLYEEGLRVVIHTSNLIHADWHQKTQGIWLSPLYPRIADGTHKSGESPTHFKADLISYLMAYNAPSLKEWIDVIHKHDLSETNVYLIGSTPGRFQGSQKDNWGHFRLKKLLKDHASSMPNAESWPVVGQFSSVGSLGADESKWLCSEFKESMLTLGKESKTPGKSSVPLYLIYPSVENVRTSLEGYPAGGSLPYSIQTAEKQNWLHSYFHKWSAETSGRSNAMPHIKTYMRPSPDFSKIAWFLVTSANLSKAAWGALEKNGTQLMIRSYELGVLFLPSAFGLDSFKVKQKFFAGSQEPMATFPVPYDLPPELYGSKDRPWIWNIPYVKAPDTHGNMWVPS
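Compounds were preincubated with Tdp1 (1 nM final) for 15 min at room temperature before substrate (15 nM final) started a 5 min reaction; beads (10 ug/ml final) were then added for 10 min before AlphaScreen detection.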
miR-21 reporter: qHTS Assay for Modulators of miRNAs and/orActivators of miR-21. HeLa miR-21 FLuc reporter, luciferase, 48 h. Potency, µM (titrated, usually from 38.3 µM), for the others: at the top dose activity change, positive = activation, actives largely listed as activators. 340,000 tested, under 10 active. AID 2288, 2010;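 note: % of control where 0% means no effect; miR-21 action dims this reporter so a rising signal means less miR-21 action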
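Compounds were titrated across several concentrations (up to approximately 40 uM) and incubated 48 hours with HeLa miR-21-FLuc reporter cells (miR-21 target sequence downstream of FLuc, endogenous miR-21). Readout was firefly luciferase luminescence after lytic detection reagent.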
Active calls of the source: *; ? = inconclusive; nt = no result given; [ ] = remark or other dose. Unless noted, calls come from the whole dose curve; as a rule, active = well fitted curve in the direction sought with a large enough effect; inconclusive = small, poorly fitted or top-dose-only effect, or another doubt; inactive = no such curve, though single readings can be large; an effect the other way counts as inactive or inconclusive.

SMILES	uPA generation	TDP1 cell noCPT	TDP1 cell CPT	TDP1 inh	miR-21 reporter
Oc1ccc(N=Cc2ccc(OCc3ccccc3)cc2)cc1	?	20.6µM*	20.6µM*	-5.1%	-3.5%
O=C(c1ccc2c(=O)n(Cc3ccc(Cl)cc3)c(=S)[nH]c2c1)N1CCCC1	-4.5%	?	-18.2%	0.9%	1.5%
CC(C)N1CCN(C(=O)c2ccc(OC3CCN(CCc4ccccc4)CC3)cc2)CC1	-0.5%	23.1µM*	?	2.7%	-17.5%
c1ccc2c(c1)CC1(CCCCC1)n1nnnc1-2	-9.3%	23.1µM*	14.6µM*	2.5%	-3.2%
O=C(Nc1ccccc1C(=O)NCc1ccccc1)c1ccccc1Br	0.5%	?	23.1µM*	-3.0%	6.4%
CCN1C(=O)c2cccc3cccc1c23	-6.9%	?	29.1µM*	4.8%	-14.8%
COc1ccc(N2CCN(CCCNC(=O)c3cc4sccc4n3C)CC2)cc1	nt	?	-27.0%	6.1%	0.0%
O=C(NCc1ccc(F)cc1)C(=O)NCC1OCCCN1S(=O)(=O)c1cccs1 (configuration not stated)	-10.1%	-2.7%	-11.5%	3.1%	0.3%
Cc1ccc(OCCn2c(C)nc3ccccc32)cc1	-11.2%	?	?	nt	7.0%
O=C(N/N=C/c1cccc([N+](=O)[O-])c1)C1CC(=O)N(c2ccc(Cl)cc2)C1 (configuration not stated)	0.2%	?	-20.1%	3.9%	-15.4%
Cc1ccc(NC(=O)CN2c3cccc4cccc(c34)S2(=O)=O)cc1S(=O)(=O)N1CCOCC1	1.0%	18.4µM*	?	0.6%	3.7%
CCOC(=O)Cc1c(-c2cccc(Br)c2)nc2c3ccccc3ccn12	nt	18.4µM*	?	nt	nt
CC(=O)c1ccc(-c2ccc([C@H]3[C@H]4C=CC[C@@H](C)[C@@H]4C(=O)N3Cc3ccccc3)c(F)c2)cc1	?	13µM*	13µM*	-4.7%	?
CCOc1cc2[nH]c(=O)n(CCCCC(=O)N3CCN(c4ccccc4OC)CC3)c(=O)c2cc1OCC	nt	9.2µM*	13µM*	-0.5%	-2.0%
CCN(CC)CC(O)COCCC12CC3CC(CC(C3)C1)C2 (configuration not stated)	-6.6%	?	?	2.3%	-18.7%
O=C(CSc1oc(-c2ccccc2)nc1S(=O)(=O)c1ccc(Br)cc1)c1ccccc1	nt	10.3µM*	?	2.9%	8.1%
CCCn1c2ccc(C)cc2c2nnc(SCCN3CCCCC3)nc21	-4.0%	20.6µM*	18.4µM*	-1.1%	6.4%
O=C(Nc1nc(-c2ccccc2)cs1)c1ccc(N2CCOCC2)c([N+](=O)[O-])c1	-6.9%	8.2µM*	14.6µM*	5.3%	?
CCn1c(SCc2nc(-c3ccccc3)no2)nnc1-c1ccco1	3.2%	?	-5.2%	5.0%	-13.0%
COc1ccc(N(C(=O)C2CCCCC2)C2C=CS(=O)(=O)C2)c(OC)c1 (configuration not stated)	-1.3%	-20.7%	-25.7%	2.3%	0.3%
COC(=O)C1=C(C(=O)OC)C(C(=O)OC)C(C(=O)OC)C(C(=O)OC)(C(=O)OC)C(C(=O)OC)=C1C(=O)OC (configuration not stated)	-10.8%	2.59µM*	2.59µM*	nt	nt
CCOc1ccc(C2=Nc3ccccc3C(c3ccc(N4CCOCC4)cc3)=NN2)cc1	nt	13µM*	23.1µM*	8.6%	-35.7%
O=C(Nc1ccccc1)Nc1nc(-c2ccc(F)cc2)cs1	0.0%	4.11µM*	4.11µM*	-4.5%	-15.6%
C[C@@H]1CC(=O)NN=C1c1ccc(NN=C(C#N)C#N)cc1	nt	9.44µM*	10.6µM*	nt	nt
O=C(CN1CCN(c2ccccc2)CC1)NC(=O)NCc1ccco1	1.4%	-20.3%	-15.4%	4.5%	0.1%
SMILES	uPA generation	TDP1 cell noCPT	TDP1 cell CPT	TDP1 inh	miR-21 reporter
COc1ccccc1CCNC(=O)COc1cccc2c1OC(C)(C)C2	3.1%	23.1µM*	11.0%	nt	nt
Cc1cc(C(=O)CSc2nnnn2-c2ccc(O)cc2)c(C)n1C	0.8%	16.4µM*	?	7.5%	-38.5%
Cc1nc2ccc(S(=O)(=O)N(CC(=O)Nc3cccc(Cl)c3)Cc3ccccc3)cc2s1	nt	16.4µM*	?	3.2%	16.4%
CN(C(=O)CCc1ccccc1F)C1CCCN(Cc2ccccc2F)C1 (configuration not stated)	0.6%	16.4µM*	18.4µM*	nt	-7.4%
Cc1cc(NC(=O)Cn2c(=O)oc3ccc(Cl)cc32)no1	-13.8%	-15.4%	-3.3%	1.2%	5.1%
CCCCCCN1C[C@@H](O)[C@H](n2cc(C3CC3)nn2)C[C@@H]1c1ccc(Cl)cc1	nt	?	25.9µM*	nt	nt
CCc1ccc(NS(=O)(=O)c2cc3c(cc2C)n(C)c(=O)c(=O)n3C)cc1	-25.7%	13µM*	14.6µM*	nt	7.6%
O=C(Nc1nc2ccccc2s1)C1CCCO1 (configuration not stated)	-4.9%	-7.4%	-10.6%	2.0%	-34.8%
CC(=O)NCCc1ccc(S(=O)(=O)Nc2cccnc2)cc1	-1.4%	-8.9%	-15.1%	5.3%	-1.4%
COc1ccc([N+](=O)[O-])cc1NC(=O)Nc1cccc(Cl)c1	-5.8%	9.2µM*	11.6µM*	5.1%	14.4%
Brc1cccc(C=Nc2cccc3ncccc23)c1	-18.2%	-5.4%	0.8%	nt	nt
N#Cc1ccc(NC(=O)Cn2c3[n+](c4ccc(C(F)(F)F)cc42)CCCCC3)cc1	2.1%	?	?	0.0%	4.0%
Cc1cc(C(=O)OCC(N)=O)c(C)n1-c1ccccc1	0.8%	?	?	5.0%	-41.7%
Cc1nc2ccc(Br)cn2c1C(=O)N/N=C\c1ccc(C(C)C)cc1	-2.8%	7.31µM*	7.31µM*	nt	11.5%
Cc1cccc(CCN(C(=O)c2csnn2)C(C(=O)NC2CCCC2)c2ccco2)c1 (configuration not stated)	4.3%	16.4µM*	14.6µM*	6.2%[0.0935 µM]	4.2%
CCOC(=O)[C@@H]1[C@H]2COc3ccccc3[C@@H]2N2C(=O)N(c3ccc(C(F)(F)F)cc3)C(=O)[C@]12C	-8.4%	?	18.4µM*	nt	nt
COc1cccc(CNc2ccccc2O)c1OCc1ccccc1F	-2.6%	?	23.1µM*	11.0%	-11.9%
COc1ccc(N=C2C(=O)N3CCCc4cccc2c43)cc1	-7.7%	?	?	5.6%	-24.1%
O=C(CN1CCN(C(c2ccccc2)c2ccccc2)CC1)NC(=O)NCc1ccco1	-2.5%	?	20.6µM*	5.4%	0.9%
COc1ccc(C2CC(=O)Nc3c2c(C)nn3-c2nncc(-c3ccc(C)cc3)n2)c(OC)c1OC (configuration not stated)	nt	6.51µM*	11.6µM*	5.7%	4.5%
Oc1nc(Nc2ccccc2)sc1/C=C1\C=Nc2ccccc21	-6.3%	-29.9%	-26.0%	5.5%	-59.8%
CCSc1ncc(Cl)c(C(=O)Nc2nc3ccc(OC)cc3s2)n1	nt	-21.4%	-21.6%	3.7%	-1.3%

Screens (PubChem BioAssay)
